# Compound activity: PubChem BioAssay, National Center for Advancing Translational Sciences (NCATS)
# Sampled rows, rich in hits. Any-hit rate of the full collection: about 6.2%.
# FMDV inh = High Throughput Screening for Foot and Mouth Disease Virus Antivirals. FMDV antiviral cell-based qHTS. 1.2% of 410,000 active. Potency, µM (doses to about 57.9 µM), without a hit: top-dose activity change, negative = inhibition, usual class: inhibitors; calls by dose curve; tested in HEK293T cells; note: read-out not given here; potency is the fitted concentration of half-maximal effect; nearly all actives have a fitted effect of over 45% in size
# HCMV antiviral = qHTS Assay for inhibitors of the human cytomegalovirus (HCMV); AID 1259415, 2018; HFF cells, HCMV-luciferase reporter, 72 h; stronger effect = lower value; activity change, negative = inhibition, % at 57.5 µM; 4.5% of 410,000 active; in the data active = activity change below about -60%; inconclusive = no clear call, values can overlap the other calls; inactive = above about -39%
#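 Luciferase read-out from HCMV-luciferase-infected HFFs (MOI 1 PFU/cell) 72 h post infection at 37C; compounds added after 16 h cell attachment; activity normalized between buffer-only basal and Salinomycin (10uM) inhibitor controls.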
# Lassa entry inh = qHTS for Inhibitors of binding or entry into cells for Lassa Virus | Potency, µM (highest dose often 37.9 µM), without a hit: at the highest dose activity change, negative = inhibition, usual class: inhibitors | 1.2% of 300,000 active | AID 540256, 2011 | Lassa virus pseudotype entry inhibition, cell reporter; calls by dose curve; tested in HEK293 cells; note: potency is the fitted concentration of half-maximal effect; nearly all actives have a fitted effect of over 50% in size
# Marburg entry inh = qHTS for inhibitors of binding or entry into cells for Marburg Virus; Marburg virus pseudotyped entry inhibition, cell reporter; Potency, µM (doses to about 37.8 µM), without a hit: at the top dose activity change, negative = inhibition, actives largely listed as inhibitors; 1.8% of 300,000 active; AID 540276, 2011; calls by dose curve; tested in HEK293 cells; note: potency is the fitted concentration of half-maximal effect
# An asterisk follows results filed as active; ? = inconclusive; . = not tested or not shown; ! = not active in a repeat; [ ] = another dose, or the depositor's remark. % is set by controls: 0 for no effect and ±100 for the full control effect.
SMILES,FMDV inh,HCMV antiviral,Lassa entry inh,Marburg entry inh
Cc1nc(NC(=O)c2ccc([N+](=O)[O-])cc2Cl)sc1C(=O)N(C)C,9.7%,0.9,-2.0%,-31.2%
CCc1ccccc1Nc1nn2c(=O)c3ccc(C(=O)NCc4ccccc4OC)cc3nc2s1,-9.7%,?,?,.
CC(C)(C)c1ccc(NS(=O)(=O)c2ccc(N)cc2)cc1,26.9%,47.1,?,?
O=C1c2cccc(OCC(=O)N3CCCc4ccccc43)c2CCN1Cc1ccc(F)cc1,20µM*,-39.9,?,?
Nc1[nH]nc2nc3ccccc3cc12,7.7%,-21.1,19.7%,?
Cc1cc(OCC(=O)Nc2ccncc2)ccc1Br,?,-90.1*,1.3%,-0.2%
COc1ccc(OC)c(-c2csc(NC(=O)CSc3ccccc3)n2)c1,0.0%,?,16.4µM*,?
CCn1nnnc1NCc1ccc(OCc2ccc(F)cc2Cl)c(OC)c1,-25.3%,-12.7,?,10µM*
Cc1ccc(C(=O)O/N=C/c2ccc(N(C)C)cc2)cc1,49.1%,?,15.9%,4.3%
COc1cc(/C=C(\C#N)c2nc3ccccc3[nH]2)ccc1OCc1ccc(F)cc1,-1.0%,-77.6*,-5.8%[46.1 µM],?
CC(C)C1Oc2ccccc2N(CC(=O)N(Cc2ccncc2)Cc2ccco2)C1=O (stereo unspecified),-13.0%,13.4,-1.7%,-7.7%
Cc1ccc(C)c(NC(=O)c2cc(S(=O)(=O)N3CCCc4ccccc43)ccc2F)c1,-26.9%,-62.3*,-28.8%[46.1 µM],.
Cc1ccc(-c2noc(CCCC(=O)NC3CCCC3)n2)cc1,-25.6%,-79.8*,-26.3%[46.1 µM],?
CCOc1cccc(C(=O)NC(=S)Nc2ccc(Cl)cc2C(=O)O)c1,-17.4%,-60.2*,-14.3%,-16.9%[14.2 µM]
CCS(=O)(=O)c1ccccc1C(=O)Nc1ccc(-c2nc3ccccc3s2)cc1,2.8%,28.5,-21.4%[46.1 µM],.
O=C(COC(=O)C1CC1)Nc1ccc([N+](=O)[O-])cc1C(F)(F)F,-2.6%,29.6,.,.
COc1ccc(CCNc2nc3cc(OC)c(OC)cc3c3nc(-c4ccccc4)nn23)cc1OC,4.47µM*,-14.0,.,11.7%[46.1 µM]
CCCCCc1c(-c2cccc(OC)c2)ncn1CCc1ccccc1OC,28.2µM*,-95.4*,.,.
CCc1cc[n+](C2=C([O-])c3ccccc3C(=O)/C2=N\S(=O)(=O)c2cccs2)cc1,?,?,18.4µM*,7.08µM*
COC(=O)C1=CN(Cc2ccccc2)C=C(C(=O)OC)C1c1cc(F)ccc1F,-20.0%,-23.2,7.08µM*,-36.5%
COc1ccc(NC(=O)Cn2nc(-c3ccccc3)c3cnc4ccc(C)cc4c32)cc1,27.8%,47.3,-19.8%[46.1 µM],.
Cc1csc(SCC(=O)Nc2cc(S(=O)(=O)N3CCOCC3)ccc2N2CCOCC2)n1,-0.2%,12.7,.,.
COc1ccc(N(CC(=O)NC(C)c2ccccc2)S(=O)(=O)c2ccc(C)cc2)cc1 (stereo unspecified),10.8%,-1.9,-20.0%,-19.5%[46.1 µM]
N#Cc1nc(COc2ccc(F)cc2)oc1N1CCCCC1,-11.9%,9.8,4.6%,20.6%
CCN(CC)c1ccc(/C=C/c2cccc[n+]2C)c(OC)c1,?,-97.2*,?,2.82µM*
SMILES,FMDV inh,HCMV antiviral,Lassa entry inh,Marburg entry inh
COc1ccc(Cl)cc1C(=O)NNC(=O)CSc1nncn1C,41.1%,-90.6*,13.8%[46.1 µM],16.3%[46.1 µM]
CCOc1ccc(S(=O)(=O)N(CC(=O)NCc2ccccc2OC)c2ccccc2)cc1,?,-61.8*,?,?
O=C(Nc1nc2ccc(F)cc2s1)c1nc(S(=O)(=O)Cc2ccccc2F)ncc1Cl,?,-109.3*,?,?
COc1ccc(CSc2nnnn2-c2ccccc2)cc1,-8.3%,-19.3,?,-5.0%
C/C(=N/NC(=O)NC12CC3CC(CC(C3)C1)C2)c1ccccc1,7.2%,-62.0*,.,.
Fc1ccc(-c2cc(-c3nnc4n3CCCCC4)c3ccccc3n2)cc1,-21.0%,29.1,0.3%,15.2%
C=CCN1C(=O)/C(=C/c2cccs2)S/C1=N\S(=O)(=O)c1ccc(F)cc1,-23.2%,-30.6,0.2%,-1.8%
CC(C)N(Cc1ccccc1)S(=O)(=O)c1ccc(-c2cc(C(F)(F)F)on2)s1,-26.5%,-8.5,-16.2%[46.1 µM],.
S=C(NCc1ccccc1)NNc1nc2ccccc2[nH]1,-4.2%,-70.1*,?,?
CCOC(=O)C1=C(C)N(CCCC(=O)O)C(=O)NC1c1ccccc1OS(=O)(=O)c1ccc([N+](=O)[O-])cc1 (stereo unspecified),-0.9%,-100.2*,.,.
COc1cc(OC)c(N(C)S(=O)(=O)c2cccc(C(=O)OCC(=O)c3c[nH]c4ccccc34)c2)cc1Cl,8.91µM*,?,?,?
CC(C)Oc1cccc(C(=O)NC(=S)Nc2ccccc2N2CCOCC2)c1,-5.8%,-17.5,2.7%,-6.7%
COc1ccc(NC(=S)Nc2ccc(C)c(S(=O)(=O)N3CCCCC3)c2)cc1,.,.,-3.9%,14.6µM*
CCN(CC)CCCNc1sc(S(=O)(=O)c2ccccc2)nc1S(=O)(=O)c1ccc(Cl)cc1,20.4%,-74.5*,-33.0%[46.1 µM],?
COc1cc(OC)cc(C(=O)Nc2nc(CC(=O)NCCc3ccccc3)cs2)c1,-6.7%,-2.5,-7.0%,25.2%
Cc1ccc2nc(/C(C#N)=C/c3ccc(-c4ccccc4C(=O)O)o3)[nH]c2c1,6.9%,-6.1,.,.
CCOC(=O)C1CCCN(S(=O)(=O)c2ccc3c(c2)oc(=O)n3C)C1 (stereo unspecified),-12.7%,7.1,4.0%[46.1 µM],-17.9%[46.1 µM]
COCCCNC(=O)C[C@H]1C[C@H](C(=O)N2CCCCC2)[C@@]2(CCc3ccccc3)c3[nH]c4ccc(Cl)cc4c3CCN2C1=O,39.8µM*,-4.9,.,0.5%
C/C(=N\Nc1nncc2ccccc12)c1cccc(OC(F)F)c1,-24.5%,41.0,2.82µM*,?
CN1CCN(Cc2cccc(Oc3ccc(Cl)cc3)c2)CC1,.,-60.8*,2.4%,?
C=CCn1c(C)cc(C(=O)COc2ccc(C)nc2[N+](=O)[O-])c1C,?,-92.1*,?,?
COC(=O)c1sc(NC(=S)NC(=O)c2ccccc2C)nc1C,9.1%,-18.1,-11.6%,14.0%[46.1 µM]
CC(C)CN(C(=O)CCc1ccccc1)c1c(N)n(CC(C)C)c(=O)[nH]c1=O,-15.0%,20.7,10.4%,-0.9%
Cc1ccc(C)c(OCC(=O)NCCNC(=O)COc2cc(C)ccc2C)c1,-29.2%,31.3,-1.3%,-12.4%
CCN1C(=O)CCN(C2CCCC2)c2nc(Nc3ccc(C(=O)NC4CCN(C)CC4)cc3OC)ncc21,18.7%,-72.9*,.,.
SMILES,FMDV inh,HCMV antiviral,Lassa entry inh,Marburg entry inh
CSCCC(NC(=O)c1ccc(Cl)cc1)C(=O)OCC(=O)Nc1cc(Cl)ccc1C (stereo unspecified),-9.4%,7.4,-5.2%,20.6%
COc1cccc(CC(=O)Nc2cc(S(=O)(=O)N3CCCCC3)ccc2C)c1,-28.0%,24.8,.,.
CS/C(N)=N/N=C/c1c(O)ccc2ccccc12,15.5%,20.9,.,.
COc1cccc(C2c3cc4c(cc3OC(N3CCCC3)C2C)OCO4)c1O (stereo unspecified),-8.3%,-16.5,?,-29.5%
CC1(C)O[C@H]2CC(=O)OC[C@]23[C@H]2CC[C@@]4(C)[C@H](c5ccoc5)OC(=O)[C@H]5O[C@]54[C@]2(C)C(=O)C[C@@H]13,-8.7%,.,.,.
O=C(CN1CCSC1=O)N1CCN(S(=O)(=O)c2ccc(Cl)cc2)CC1,?,-60.4*,0.4%,2.9%
COC(=O)c1cc(=O)n(-c2ccccc2)c(=Nc2ccccc2)s1,12.6µM*,-35.2,-0.8%,0.8%
